Data: PubChem BioAssay (NCI)
Where “and” joins values, the source holds several entries; their conditions need not be identical. Equal values may be shown once. Compounds without any hit were thinned out: in the full panel of roughly 83,000, 20% have a hit.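 Cell lines were cultured in 96-well plates, exposed to a single compound concentration, and assessed for percent growth 48 hours later.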 Unmarked numbers belong to inactive results. Calls of active or inactive are those of the source. How the source made its calls: active means growth percent below 10; inactive means the rest.

The compounds below were run on HL-60(TB) leukemia (assay: NCI-60 one-dose screen, 48 h (100 = growth as untreated, 0 = no growth, -100 = all killed)). Settings: 10 µM unless noted.

Row | Compound | growth
1 | CC[N+](CC)(CC(=O)Nc1c(C)cccc1C)Cc1ccccc1 | 79.6% and 94.7%
2 | CCN1C(=O)N(CC)C2C1NN=c1s/c(=C\c3ccc(Cl)cc3Cl)c(=O)n12 (stereo unspecified) | -52.1% (active)
3 | COc1cc(-c2cc(=O)oc3cc(O)ccc23)c(OC)c2c1OCO2 | 103%
4 | COc1ccc(-c2ccc(NNC(=O)c3ccc(F)cc3)nn2)cc1OC | 46.9%
5 | CO[C@H](C(=O)[C@@H](O)[C@@H](C)O)[C@@H]1Cc2cc3cc(OC4CC(OC5CC(O)C(O)C(C)O5)C(O)C(C)O4)c(C)c(O)c3c(O)c2C(=O)[C@H]1OC1CC(OC2CC(OC3CC(C)(O)C(O)C(C)O3)C(O)C(C)O2)C(O)C(C)O1 (stereo partly specified) | 3.88% (active)
6 | COc1ccc(OC)c(/C=C2\Oc3cc(OCCN4CCC(Cc5ccccc5)CC4)ccc3C2=O)c1 | 98.2%
7 | CCN(CC)CCNC(=O)c1c(C)[nH]c(/C=C2\C(=O)Nc3cc(NC(=O)NC(=O)c4ccc(OC)cc4F)ccc32)c1C | 95.9%
8 | COc1cc2cc(Oc3ccc(NC(=O)Nc4ccc(Cl)c(Cl)c4)cc3)c(C)nc2cc1OC | 9.64% (active)
9 | CS(=O)(=O)Nc1cc(-c2ccc3ncnc(Nc4c(Cl)ccc5c4OCO5)c3c2)cnc1Cl | -4.02% (active)
10 | CC(=O)OCC(=O)[C@@]1(O)CC[C@H]2[C@@H]3CC[C@@H]4C[C@H](O)CC[C@]4(C)[C@H]3C(=O)C[C@@]21C | 94%
11 | COc1cc(C(=O)NN=C2c3ccccc3-c3ccccc32)cc(OC)c1OC | 11.4%
